Measured values as given in PubChem BioAssay (NCI).
This is part of a sample that, as a whole, favours compounds with a hit. Of some 83,000 tested, about 20% had one in any assay.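 Single-dose data. Exposure time 48 hours. Values below 10 considered active.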 A number with no mark means an inactive call. Active and inactive are the calls of the source.

tested on: HL-60(TB) leukemia; test: NCI-60 one-dose screen, 48 h (100 = growth as untreated, 0 = no growth, -100 = all killed); conditions: 10 µM unless noted

Question: With C=C1C(=O)OC2CC1C(OC(C)=O)C/C(C)=C/CC/C(C)=C\CCC2(C)O (stereo not given) as the compound, how does the growth read?
Answer: -51.9% (active)

Question: For CCOC(=O)c1ccccc1OC(=O)NNc1ccccc1, which growth is on record?
Answer: -7.77% (active)

Question: For COc1ccc(C(=O)/C(=N/Nc2ccccc2)c2ccc(OC)cc2)cc1, which growth is on record?
Answer: 88.4%

Question: Cc1ccc(-c2nc3nc(-c4ccccc4)nc(N4CCN(S(=O)(=O)c5ccccc5)CC4)c3o2)cc1 was tested. Which growth did it give?
Answer: 107%

Question: NC(CC(N)C(=O)O)C(=O)O (stereo not given) was tested. Which growth did it give?
Answer: 110%

Question: How did the growth turn out when Cn1nc(-c2ccc(Cl)cc2)nc2c(=O)n(C)c(=O)nc1-2 was run?
Answer: -43.2% (active)

Question: Which growth does the source give for COc1ccc(C(=O)CSc2nccc(Nc3ccc(C(=O)O)cc3)n2)cc1 here?
Answer: 99.5%

Question: Which growth does the source give for O=C(N/N=C/c1coc2ccccc2c1=O)c1cc2oc(-c3ccccc3)cc2[nH]1 here?
Answer: 99%

Question: How did the growth turn out when COc1cc(OC)c2cc(C(=O)c3ccc(C#N)cc3)c(=O)oc2c1 was run?
Answer: 97.4%

Question: Which growth does the source give for FC(F)(F)c1[nH]ncc1-c1nc2ccc3n[nH]c(C#Cc4cccnc4)c3c2c2c1CCCC2 here?
Answer: 24.4%

Question: With Nc1ccc(N)c([N+](=O)[O-])c1 as the compound, how does the growth read?
Answer: 110%

Question: With Cn1ccnc1C(=O)/C=C/c1ccc(CC(=O)Nc2ccccc2)cc1 as the compound, how does the growth read?
Answer: -27.2% (active)

Question: For Nc1ncc(-c2ccc3ncnc(N4CCc5ccc(Cl)cc54)c3c2)cn1, which growth is on record?
Answer: -51.1% (active)

Question: Which growth does the source give for Nc1nc(Cl)c2[nH]cnc2n1 here?
Answer: 89.5%

Question: For O=c1ccc2nc(C(F)(F)F)nn(-c3ccccc3)c-2c1, which growth is on record?
Answer: -36.6% (active)

Question: For Cc1ccccc1C(=O)c1ccccc1C(=O)O, which growth is on record?
Answer: 106%

Question: Which growth does the source give for Cc1cc(N2CCCCC2)nc(NC2CCCC(Nc3ccnc4cc(Cl)ccc34)C2)n1 (stereo not given) here?
Answer: -63.6% (active)

Question: For COc1cc(-c2cc(-c3ccc(Nc4ncnc5cc(Cl)ccc45)cc3)nc(N3CCCCC3)n2)cc(OC)c1OC, which growth is on record?
Answer: 91.6%

Question: For O=S(=O)(Nc1cc(Sc2cccc3cccnc23)c(O)c2ccccc12)c1ccc(F)cc1, which growth is on record?
Answer: -21.9% (active)

Question: O=[N+]([O-])c1ccc(N/N=C\c2ccc(O)cc2O)nc1 was tested. Which growth did it give?
Answer: 0.875% (active)

Question: With Cn1cc(-c2nc(-c3c[nH]c4ccncc34)cs2)c2cc(F)ccc21 as the compound, how does the growth read?
Answer: -55.3% (active)

Question: With COc1cccc(/C=C/C(=O)c2cc3c(N)c(C(=O)Nc4cccc(Cl)c4C)sc3nc2C)c1 as the compound, how does the growth read?
Answer: 0.771% (active)

Question: Which growth does the source give for Cc1ccc(S(=O)(=O)NCCCNc2nccc(-c3c(-c4ccccc4)nc4sccn34)n2)cc1 here?
Answer: -13.1% (active)

Question: For O=C(c1ccccc1)C1OC1C(=O)c1ccccc1 (stereo not given), which growth is on record?
Answer: 22.8%

Question: Which growth does the source give for Cc1ccccc1-n1nnc(C(=O)Nc2nc3ccc(F)cc3s2)c1C here?
Answer: 1.12% (active)

Question: C#CCOc1ccc2ncnc(N3CCC(NC(=O)CCl)CC3)c2c1 was tested. Which growth did it give?
Answer: 68.8% [8.25 µM]

Question: C[n+]1cccc(CC(=O)NO)c1 was tested. Which growth did it give?
Answer: 94.7%

Question: Which growth does the source give for CN(C)CCCn1c2nc(=O)[nH]c(=O)c-2nc2cc(Cl)c(Cl)cc21 here?
Answer: 76%

Question: How did the growth turn out when O=C(NCCc1c[nH]c2ccccc12)C1Cc2ccccc2CN1C(=O)c1ccco1 (stereo not given) was run?
Answer: 82.8%

Question: With Cc1ccc2nc(/C=C/c3ccc(N(C)C)cc3)cc(C)c2c1 as the compound, how does the growth read?
Answer: 15.2%

Question: O=C(Nc1ncc(Cc2ccccc2Cl)s1)c1cccs1 was tested. Which growth did it give?
Answer: 58.5%

Question: CSc1nc2c(c(=O)[nH]1)N=C1c3ccccc3C(=O)C1C(c1ccc(F)cc1)N2 (stereo not given) was tested. Which growth did it give?
Answer: 91.4%

Question: With CCN(CC)CCN1C(=O)c2c(c(C)c3c(oc4ccc(O)cc43)c2C)C1=O as the compound, how does the growth read?
Answer: -6.29% (active)

Question: Which growth does the source give for O=C(N=Nc1c(O)[nH]c2ccccc12)Nc1ccccc1Cl here?
Answer: 78.3%

Question: c1ccc2c(Cc3csc4ccccc34)csc2c1 was tested. Which growth did it give?
Answer: 72%

Question: With OB(O)c1ccsc1-c1nc2ccc3[nH]ncc3c2c2c1CCCC2 as the compound, how does the growth read?
Answer: 52.2%

Question: How did the growth turn out when COc1cc(/C=C/c2cc(/C=C/c3ccc(O)c(OC)c3)n(C(N)=O)n2)ccc1O was run?
Answer: -25.1% (active)

Question: For COc1ccc(C2CC(=O)Oc3c(OC)c4c(c(OC)c32)OCO4)cc1 (stereo not given), which growth is on record?
Answer: 95.6%

Question: CC(=O)n1cc(-c2c[nH]c3ccccc23)c(-c2ccc(Cl)cc2)n1 was tested. Which growth did it give?
Answer: 135%

Question: For N#CN1CCC[C@H]1C(=O)N1CCc2c(-c3[nH]nc4ncccc34)cccc21, which growth is on record?
Answer: -30.7% (active)
